Assay results published in PubChem BioAssay (NCI).
This is part of a sample that, as a whole, favours compounds with a hit. Of some 83,000 tested, about 20% had one in any assay.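 Step 1: grow cells in 96-well plates. Step 2: add test compound at a single concentration. Step 3: incubate 48 h. Step 4: record percent growth.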 Unmarked numbers belong to inactive results. Calls of active or inactive are those of the source. How the source made its calls: active means growth percent below 10; inactive means the rest.

System: MDA-MB-468 breast
Test: NCI-60 one-dose screen, 48 h (100 = growth as untreated, 0 = no growth, -100 = all killed)
Conditions: 10 µM unless noted

Row | SMILES | growth
1 | O=C(O)CCCc1ccccc1 | 109%
2 | COc1ccc(Cl)cc1NC(=O)c1cc2c([nH]1)-c1nc(NC(=O)C(C)C)sc1CC2 | 112%
3 | NS(=O)(=O)c1ccc(CCN2C(=O)/C(=C\c3ccc(Cl)cc3)C=C2c2ccc3ccccc3c2)cc1 | 91%
4 | CCOC(=O)c1cnc2c(C)cccc2c1Nc1ccc(C(C)=O)cc1 | -71.2% (active)
5 | O=C1NC(=O)C(=Cc2cc(-c3ccc(Cl)cc3)n(-c3ccccc3)n2)C(=O)N1 | 87.3%
6 | CC1(C)C2CC1C1(/C=N/NC(N)=S)C(C2)C(C#N)(C#N)C1(C#N)C#N (stereo not given) | 76.6%
7 | O=C(O)c1ccc(P(=O)(O)O)c([N+](=O)[O-])c1 | 98.4%
8 | CCOC(=O)C#Cc1c(C(=O)OCC)nnn1Cc1ccc(C(F)(F)F)cc1 | -25.7% (active)
9 | Cc1ccc(SCN2CCN(c3cccc(Cl)c3)CC2)cc1 | 115%
10 | N=C(N)c1ccc(OCCSCCOc2ccc(C(=N)N)cc2)cc1 | 40.1%
11 | CNC(=O)c1cn2c3c(c(N4CCN(C)CC4)c(F)cc3c1=O)OC[C@@H]2C | 97.7%
12 | Nc1nc(Nc2ccc(F)cc2)nn1C(=O)c1cc(Cl)ccc1Cl | 60.6%
13 | COc1ccc(-c2nc(Nc3ccc(F)cc3)nc(Nc3ccc4c(c3)nc(C)n4Cc3ccccc3)n2)cc1 | 28.4%
14 | C=C(C)C1CC(O)C2(C)CCCC3C2C1CC(C)C3(C)CC/C(C)=C/C(O)C1CCC(=O)c2c(OC)cc(OC)cc21 (stereo not given) | 0.0686% (active)
15 | Clc1nc2ccccc2cc1Cn1nnc(Cc2ccccc2)n1 | 11.1%
16 | CC(C)(C)c1cc(C=O)cc(C(C)(C)C)c1O | 94.9%
17 | CCCCN(Cc1ccc(C(=O)NO)cc1)C(=O)Nc1ccc(OCCCCCCCCCn2cc(CCCCC(=O)N[C@H](C(=O)N3C[C@H](O)C[C@H]3C(=O)NCc3ccc(-c4scnc4C)cc3)C(C)(C)C)nn2)cc1 | 0.0949% (active)
18 | COc1cccc(-c2nc3sccn3c2-c2ccnc(NCCNS(=O)(=O)c3cccc(F)c3)c2)c1 | 25.6%
19 | S=c1sc2ccccc2n1CN1CCCCC1 | 108%
20 | CC(C)(C)OC(=O)NCc1ccc(CNc2c([N+](=O)[O-])cnc3ccccc23)cc1 | 22.2%

Row | SMILES | growth
21 | Cc1cccc(OCC(O)CN2CCN(c3ccc(Cl)cc3)CC2)c1 (stereo not given) | 112%
22 | CC(C)(C)[Si](C)(C)OC1[C@@H](CNC(=O)NC(=O)CCl)O[C@@H](n2cnc3c(N)ncnc32)[C@H]1O[Si](C)(C)C(C)(C)C (stereo not given in full) | -2.45% (active)
23 | CCCCCc1ccc(S(=O)(=O)Nc2cc(-c3csc(NC(=O)CN4CCN(C)CC4)n3)ccc2N2CCN(C)CC2)cc1 | 51.7%
24 | O=C(O)c1cn(C2CC2)c2cc(N3CCN(C(=O)CSc4nc(NS(=O)(=O)c5ccccc5)cc(=O)[nH]4)CC3)c(F)cc2c1=O | 98.7%
25 | CN(C)c1ccc(-c2nc(-c3ccccc3)c(-c3ccccc3)[nH]2)cc1 | 114%
26 | Oc1nc(NCc2ccccc2)sc1/C=C1\C=Nc2ncccc21 | 58.4%
27 | CC/C(=C(/c1ccc(Cl)cc1)c1ccc(OCCN(CC)CC)cc1)c1ccc(OC)cc1 | 38%
28 | NNC(=O)Nc1ccccc1 | 104%
29 | O=C(CI)NC1Oc2ccccc2-c2oc(=O)c(-c3ccccc3)cc21 (stereo not given) | -42.3% (active)
30 | CCOC(=O)CNC | 101%
31 | COC(=O)/C=C/C(=O)NC(N)=O | 90.8%
32 | O=C1OC2C(I)C3CC2C1C3c1ccccc1 (stereo not given) | 91.5%
33 | CCn1c2ccc(/C=N/NS(=O)(=O)CCN(C)C)cc2c2cc(/C=N/NS(=O)(=O)CCN(C)C)ccc21 | 92.9%
34 | COc1ccc(NC(=O)C2c3ccccc3C(=O)N(CC(C)C)C2c2cccs2)cc1 (stereo not given) | 82.3%
35 | O=C(Nc1ccc(OCc2nnc(-c3ccc(Cl)cc3)o2)c(F)c1)Nc1ccc(Cl)c(Cl)c1 | 43.2%
36 | COC(=O)c1ccc(NC2=C/C(=N/S(=O)(=O)c3ccc(C(=O)O)cc3)c3ccccc3C2=O)cc1 | -37.4% (active)
37 | O=C(c1ccc(O)cc1)[C@@H]1[C@@H]2CCCN2[C@@]2(C(=O)N(C(=O)c3ccc(F)cc3)c3ccccc32)[C@H]1c1ccc(F)cc1 | 92.4%
38 | Oc1ccc(C(c2ccc(O)cc2)c2ccc(Br)cn2)cc1 | -35.7% (active)
39 | Cn1cc(-c2csc(-c3cn(CCNC(=O)OC(C)(C)C)c4ccccc34)n2)c2cccnc21 | 23.4%
40 | NCCN1CCN(c2nccc(-c3ccc4ccccc4c3)n2)CC1 | 56.2%
